Structures can show the parent of a compound that is named as a salt. ± gives the standard deviation.

The test system of this assay is THP-1 macrophages infected with Mycobacterium tuberculosis H37Rv. Briefly: intracellular M.tb growth inhibition relative to DMSO (0) and 4 uM bedaquiline (100); higher = stronger inhibition of intracellular bacterial growth. Particulars: 10 µM; 4 days. The protocol:
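OICR kinase inhibitor library screened in duplicate at 10 uM against THP-1 macrophages (PMA-differentiated) infected with M. tuberculosis H37Rv-pTEC27 (tdTomato RFP), 4 days at 37 C. Rows with complete host cell loss (placeholder inhibition 0, cell loss 100) were removed.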
With `CCN(CC)CCCCN1c2ccccc2Oc2ccc(Cl)cc21` [10-DEBC hydrochloride], the “intracellular M.tb growth inhibition” value was determined as 123 ± 1.9%.
With `O=c1cc(-c2cccc3c2Sc2ccccc2S3)oc(N2CCOCC2)c1`, the “intracellular M.tb growth inhibition” value came to 3.07 ± 24%.
For `O=c1cc(N2CCOCC2)oc2c1ccc1ccccc12` the value was 19.8 ± 4.3%; for `CN(C)CC(C)(C)CNc1nn2c(-c3ccccc3)nnc2cc1C1CCC1`, -56.3 ± 120%.
With `COc1cc2c(N3CCN(C(=O)Nc4ccc(OC(C)C)cc4)CC3)ncnc2cc1OCCCN1CCCCC1` the figure was 53 ± 8%; with `NC(=O)c1ccc(-c2nc(-c3ccc4c(c3)OCCO4)c(-c3ccccn3)[nH]2)cc1`, -106 ± 81%; with `Cc1[nH]c(/C=C2\C(=O)Nc3cc(-c4ccccc4)ccc32)c(C)c1CCC(=O)O`, -5.41 ± 25%.
For `Clc1ccc(Nc2nnc(Cc3ccncc3)c3ccccc23)cc1` [Vatalanib dihydrochloride] the value was -2.9 ± 24%.
Take `Nc1nccc(Oc2ccc(NC(=O)c3c[nH]cc(-c4ccc(F)cc4)c3=O)cc2F)c1Cl`: the “intracellular M.tb growth inhibition” value was found to be 37 ± 33%.
For `Nc1nccc(-c2c(-c3ccc(F)cc3)ncn2C2CCCCC2)n1` the value was 42.4 ± 13%; for `O=c1cc(N2CCOCC2)oc2c(-c3ccccc3)cccc12`, -0.768 ± 100%.
On to `O=c1[nH]nc(Sc2ncc([N+](=O)[O-])s2)n1-c1ccc2c(c1)OCCO2`, for which the “intracellular M.tb growth inhibition” value was -22.3 ± 6%.
For `Cc1[nH]c(/C=C2\C(=O)Nc3ccc(S(=O)(=O)Cc4c(Cl)cccc4Cl)cc32)c(C)c1C(=O)N1CCC[C@@H]1CN1CCCC1` the value was 51 ± 13%; for `COc1cc2ncnc(-n3nc(-c4ccccn4)nc3N)c2cc1OC`, -77 ± 180%.
With `COC(=O)c1ccc2c(c1)NC(=O)/C2=C(\Nc1ccc(N(C)C(=O)CN2CCN(C)CC2)cc1)c1ccccc1` the figure was -144 ± 210%; with `N#Cc1c(-c2ccccc2)cc(-c2cc(Br)ccc2O)[nH]c1=O`, 19.8 ± 17%; with `O=C1C(Cl)=C(NCCN2CCOCC2)C(=O)c2ncccc21`, -3.64 ± 5.1%.
For `Fc1ccc(Cl)cc1-c1nc(Nc2ccncc2)c2nccnc2n1` the value was 36.5 ± 10%; for `CCN1/C(=C/C(C)=O)Sc2ccc(OC)cc21`, -98.4 ± 120%; for `CC(C)[C@H](CO)Nc1nc(Nc2ccc(C(=O)O)c(Cl)c2)c2ncn(C(C)C)c2n1` [Purvalanol B], 2.54 ± 10%.
As for `Cc1[nH]c(/C=C2\C(=O)Nc3ccc(S(=O)(=O)N(C)c4cccc(Cl)c4)cc32)c(C)c1C(=O)N1CCN(C)CC1`, the “intracellular M.tb growth inhibition” value was found to be 41.9 ± 66%.
For `CC(C)(C)n1nc(-c2cccc3ccccc23)c2c(N)ncnc21` [1-Naphthyl PP1] the value was 21.2 ± 3.2%.
With `Cn1c2ccccc2c2c3c(c4c5ccccc5n(CCC#N)c4c21)CNC3=O` the figure was -29.9 ± 36%; with `COc1cc2nccc(Oc3ccc(NC(=O)Nc4ccc(F)cc4F)c(F)c3)c2cc1OC`, 25.2 ± 4.6%; with `CCN(CC)CCCCNc1ncc2cc(-c3cc(OC)cc(OC)c3)c(NC(=O)NC(C)(C)C)nc2n1`, 34.4 ± 29%.
Turning to `O=C(CO)N1CCC(c2n[nH]c(-c3ccc(Cl)cc3)c2-c2ccncn2)CC1`, the “intracellular M.tb growth inhibition” value was -135 ± 140%.
With `CN1CCC(Nc2ncc3ncnc(Nc4ccc(F)c(Cl)c4)c3n2)CC1` [BIBX 1382 dihydrochloride] the figure was 64.2 ± 13%.
With `COc1cc2ncnc(Nc3ccc(Oc4ccccc4)cc3)c2cc1OC` the figure was 41.9 ± 47%; with `FC(F)(F)c1ccc(/C=C/c2nc(COc3ccc(CCCCn4ccnn4)cc3)co2)cc1` [Mubritinib], -50.5 ± 170%; with `CCN(CCO)CCCOc1ccc2c(Nc3cc(CC(=O)Nc4cccc(F)c4)[nH]n3)ncnc2c1`, -51.3 ± 83%.
As for `Cc1cnc(-c2cnc(NCCNc3ccc(C#N)cn3)nc2-c2ccc(Cl)cc2Cl)[nH]1`, the “intracellular M.tb growth inhibition” value stood at 7.29 ± 24%.
Consider `CC[C@H](CO)Nc1nc(NCc2ccccc2)c2ncn(C(C)C)c2n1` [Roscovitine], for which the “intracellular M.tb growth inhibition” value is -23.1 ± 47%.
Regarding `c1cc(OCCN2CCCCC2)cc(-c2n[nH]c3ccc(-c4nnc[nH]4)cc23)c1`, the “intracellular M.tb growth inhibition” value is -65.3 ± 120%.
With `O=C(Nc1cccc(Nc2ncc(Br)c(NCCc3cnc[nH]3)n2)c1)N1CCCC1` the figure was -256 ± 330%.
Take `Cc1cc(C(=O)N2CCN(c3cccc(Cl)c3)CC2)n(-c2ccccc2)n1`: the “intracellular M.tb growth inhibition” value was -17.5 ± 0.18%.
For the compound `COc1cc(Nc2ncc(F)c(Nc3ccc4c(n3)NC(=O)C(C)(C)O4)n2)cc(OC)c1OC`, the “intracellular M.tb growth inhibition” value was -164 ± 230%.
For `OCCC#Cc1nc(-c2ccc(F)cc2)c(-c2ccncc2)n1CCCc1ccccc1` the value was 14.2 ± 4.9%; for `C[C@@H](Oc1cc(-c2cnn(C3CCNCC3)c2)cnc1N)c1c(Cl)ccc(F)c1Cl`, -114 ± 120%.
Regarding `CO[C@H]1C[C@@H]2CC[C@@H](C)[C@@](O)(O2)C(=O)C(=O)N2CCCC[C@H]2C(=O)O[C@H]([C@H](C)C[C@@H]2CC[C@@H](OCCO)[C@H](OC)C2)CC(=O)[C@H](C)/C=C(\C)[C@@H](O)[C@@H](OC)C(=O)[C@H](C)C[C@H](C)/C=C/C=C/C=C/1C` [Everolimus], the “intracellular M.tb growth inhibition” value was found to be 3.03 ± 13%.
With `COc1cc(SC)ccc1C(=O)N1CCC(Cc2ccccc2)CC1` the figure was 41.8 ± 12%.

These data come from the supplement of paper PMC7530171.
